# PubChem BioAssay (EPA / NIEHS)
# “And” between values parts separate entries of the source, which are not always exact repeats. Identical values can stand only once. Results filed as inconclusive are left out. Some compounds were tested as several samples or in several runs, with calls that do not always agree. The source made the active and inactive calls. The calls were made as follows, unless noted: active = hit-call score of the fitted dose curve at least 0.9, where 1 is the maximum; inactive = score below 0.9.
# Experiments:
# [1] = ATG_TCF_b_cat_CIS: Attagene CIS-FACTORIAL HepG2 Assay for human T-Cell-Factor with beta-catenin (TCF/b-cat) (AID 2282965); conditions: HepG2 TCF/beta-catenin cis-reporter transcription, actives raise or lower the signal
# In short: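 Measured: reporter mRNA in HepG2 transiently transfected with cis-promoter reporter units, 24 h after chemical addition. Fitting was bidirectional, DMSO as negative control.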
# [2] = ATG_TAL_CIS: Attagene CIS-FACTORIAL HepG2 Assay for human TAL Basal Promoter (AID 2282966); conditions: HepG2 Attagene cis-factorial TAL promoter reporter; actives raise or lower the signal;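 also: background control endpoint measuring basal TAL promoter reporter mRNA not a specific factor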
# In short: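 In this cell-based multiplex, HepG2 liver cells bearing cis-promoter reporter constructs are dosed for 24 hours. Total RNA is reverse-transcribed and amplified, labelled fragments are sized by capillary electrophoresis, and signal changes are fitted bidirectionally versus DMSO.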
# [3] = ATG_TGFb_CIS: Attagene CIS-FACTORIAL HepG2 Assay for human Transforming Growth Factor (TGF) (AID 2282967); conditions: HepG2 Attagene CIS TGFb reporter, mRNA transcription; actives raise or lower the signal
# In short: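 Cells were dosed for 24 hours, after which total RNA was reverse-transcribed and reporter sequences amplified, labeled and sized by capillary electrophoresis. Activity was fitted in both directions against DMSO.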
# [4] = ATG_VDRE_CIS: Attagene CIS-FACTORIAL HepG2 Assay for human Vitamin D Receptor Element (VDRE) (AID 2282968); conditions: HepG2 VDRE cis-reporter transcription, actives raise or lower the signal
# In short: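 Reporter mRNA induction, quantified by capillary electrophoresis of fluorescently labelled RT-PCR products, was read 24 h after dosing HepG2 cells carrying transiently transfected cis-regulated reporter units; gain or loss relative to DMSO.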
# [5] = biological target: Estrogen receptor (Homo sapiens) (UniProt P03372); test: ATG_ERa_TRANS: Attagene TRANS-FACTORIAL HepG2 Assay for human Estrogen Receptor alpha (ERa) (AID 2282970; active = hit-call score of the fitted dose curve at least 0.9, where 1 is the maximum); conditions: HepG2 Attagene TRANS ERa GAL4 reporter, mRNA
# In short: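 After 24 h of compound treatment, RNA from HepG2 cells bearing transfected GAL4-UAS reporter constructs is converted to cDNA, amplified and fluorescently labelled. Capillary electrophoresis resolves the ERa-linked reporter; DMSO serves as negative control.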
# [6] = biological target: X-box-binding protein 1 (Homo sapiens) (UniProt P17861); test: ATG_Xbp1_CIS: Attagene CIS-FACTORIAL HepG2 Assay for human X-box Binding Protein 1 (XBP1) (AID 2282972); conditions: HepG2 XBP1 cis-element reporter, Attagene multiplex; actives raise or lower the signal
# In short: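 HepG2 cells transiently transfected with cis-regulated multiple reporter transcription units; endogenous transcription factor activity measured 24 hours after chemical dosing. Reporter mRNA quantified by RT-PCR, 6-FAM primer extension, HpaI digestion and capillary electrophoresis; bidirectional fitting versus DMSO.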
# [7] = ATG_M_19_TRANS: Attagene TRANS-FACTORIAL HepG2 Assay for M19 Transcription Factor (Internal Marker) (AID 2282974; active = hit-call score of the fitted dose curve at least 0.9, where 1 is the maximum); conditions: HepG2 Attagene TRANS-FACTORIAL M19 internal marker reporter
# In short: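 HepG2 transiently transfected with GAL4-UAS multiplex reporter constructs, exposed 24 h; reporter RNA quantified by RT-PCR, 6-FAM labeling, HpaI digestion and capillary electrophoresis; internal background marker fitted upward versus DMSO.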
# [8] = ATG_GAL4_TRANS: Attagene TRANS-FACTORIAL HepG2 Assay for GAL4 (Internal Marker) (AID 2282976; active = hit-call score of the fitted dose curve at least 0.9, where 1 is the maximum); conditions: HepG2 Attagene TRANS GAL4 internal marker reporter
# In short: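 RT-PCR/capillary electrophoresis readout of reporter mRNA. HepG2, transient MRTU transfection (GAL4-UAS reporters), 24 h compound exposure. Background-control endpoint, positive direction vs DMSO baseline.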
# [9] = biological target: Nuclear receptor subfamily 1 group I member 3 (Homo sapiens) (UniProt Q14994); test: ATG_CAR_TRANS: Attagene TRANS-FACTORIAL HepG2 Assay for human Constitutive Androstane Receptor (CAR) (AID 2282969; active = hit-call score of the fitted dose curve at least 0.9, where 1 is the maximum;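 also: activators raise reporter mRNA above DMSO so AC50 marks induction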); conditions: HepG2 Attagene TRANS-FACTORIAL CAR reporter
# In short: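 Readout is reporter mRNA induction, quantified by fluorescent primer extension and capillary electrophoresis after RT-PCR. Cells were HepG2 transiently carrying chimeric NR-Gal4 constructs with GAL4-UAS reporters, treated for 24 h; activity scored upward from DMSO.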
# [10] = biological target: Steroid hormone receptor ERR1 (Homo sapiens) (UniProt P11474); test: ATG_ERRa_TRANS: Attagene TRANS-FACTORIAL HepG2 Assay for human Estrogen-Related Receptor alpha (ERRa) (AID 2282971; active = hit-call score of the fitted dose curve at least 0.9, where 1 is the maximum); conditions: HepG2 Attagene TRANS reporter, ERRa transactivation
# In short: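 Transfected HepG2, 24 h dosing, ERRa-Gal4 chimera driving GAL4-UAS reporter. Readout: reporter mRNA via RT-PCR plus capillary electrophoresis (fluorescence). Positive direction vs DMSO control.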
# Chain of Estrogen receptor (Homo sapiens) (P03372 whole entry, looked up, the tested form may be a part): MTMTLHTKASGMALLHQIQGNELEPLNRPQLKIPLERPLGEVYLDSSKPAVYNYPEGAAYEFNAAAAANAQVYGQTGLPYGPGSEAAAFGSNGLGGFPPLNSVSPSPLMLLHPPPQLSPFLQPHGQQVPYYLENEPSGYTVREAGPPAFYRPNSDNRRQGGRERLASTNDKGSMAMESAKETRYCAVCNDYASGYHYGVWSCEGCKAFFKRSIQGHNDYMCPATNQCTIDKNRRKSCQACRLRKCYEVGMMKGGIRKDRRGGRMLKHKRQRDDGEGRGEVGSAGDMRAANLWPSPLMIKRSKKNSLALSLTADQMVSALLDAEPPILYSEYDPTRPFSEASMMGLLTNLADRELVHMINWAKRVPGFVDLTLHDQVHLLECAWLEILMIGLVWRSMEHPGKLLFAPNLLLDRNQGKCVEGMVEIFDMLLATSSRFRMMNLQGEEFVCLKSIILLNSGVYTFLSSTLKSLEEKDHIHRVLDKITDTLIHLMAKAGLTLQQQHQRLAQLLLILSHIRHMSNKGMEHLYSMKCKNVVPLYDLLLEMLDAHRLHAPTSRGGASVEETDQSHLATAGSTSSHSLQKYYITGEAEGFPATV
# Chain of Nuclear receptor subfamily 1 group I member 3 (Homo sapiens) (Q14994 whole entry, looked up, the tested form may be a part): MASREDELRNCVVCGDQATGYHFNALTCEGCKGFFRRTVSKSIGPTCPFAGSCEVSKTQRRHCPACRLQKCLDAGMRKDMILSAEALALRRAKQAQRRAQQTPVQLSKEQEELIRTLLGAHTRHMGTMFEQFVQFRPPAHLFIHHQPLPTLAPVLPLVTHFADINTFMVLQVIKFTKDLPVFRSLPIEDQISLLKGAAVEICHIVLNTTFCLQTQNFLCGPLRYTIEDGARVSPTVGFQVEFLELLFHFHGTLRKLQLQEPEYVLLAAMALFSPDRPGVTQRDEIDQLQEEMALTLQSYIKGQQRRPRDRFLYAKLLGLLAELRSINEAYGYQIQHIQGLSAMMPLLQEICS
# Chain of Steroid hormone receptor ERR1 (Homo sapiens) (P11474 whole entry, looked up, the tested form may be a part): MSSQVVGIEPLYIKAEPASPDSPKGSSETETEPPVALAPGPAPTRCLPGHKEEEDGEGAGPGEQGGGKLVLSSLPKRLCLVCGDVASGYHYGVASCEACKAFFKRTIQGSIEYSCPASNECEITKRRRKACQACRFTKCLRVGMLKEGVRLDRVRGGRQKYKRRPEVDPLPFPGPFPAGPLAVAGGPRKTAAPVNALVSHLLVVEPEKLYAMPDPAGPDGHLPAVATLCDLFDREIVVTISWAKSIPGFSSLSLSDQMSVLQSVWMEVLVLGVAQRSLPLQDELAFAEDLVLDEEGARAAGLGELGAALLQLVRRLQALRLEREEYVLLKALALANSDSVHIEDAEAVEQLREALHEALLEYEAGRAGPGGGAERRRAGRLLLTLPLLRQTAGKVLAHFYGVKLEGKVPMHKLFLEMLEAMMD
# Chain of X-box-binding protein 1 (Homo sapiens) (P17861 whole entry, looked up): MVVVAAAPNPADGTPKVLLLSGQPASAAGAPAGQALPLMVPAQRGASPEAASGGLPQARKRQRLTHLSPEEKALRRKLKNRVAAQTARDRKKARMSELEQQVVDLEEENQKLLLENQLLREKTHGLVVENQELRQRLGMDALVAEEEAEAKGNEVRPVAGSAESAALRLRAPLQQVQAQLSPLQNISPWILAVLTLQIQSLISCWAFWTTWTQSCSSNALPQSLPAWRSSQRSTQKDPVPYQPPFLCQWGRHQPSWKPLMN
Structure (SMILES),outcome [1],outcome [2],outcome [3],AC50 [4],outcome [4],outcome [5],outcome [6],outcome [7],outcome [8],outcome [9],AC50 [5],outcome [10],AC50 [1],AC50 [2],AC50 [3],AC50 [6]
O=S(=O)(O)c1ccc2ccccc2c1,inactive,inactive,inactive,29.3 µM (active),inactive,inactive,inactive,inactive,inactive,–,–,–,–,–,–,–
O[Si](c1ccccc1)(c1ccccc1)c1ccccc1,inactive,inactive,inactive,–,inactive,–,inactive,–,–,inactive,4.11 µM (active),inactive,–,–,–,–
O=C(O)C(F)(F)C(F)(F)C(F)(F)C(F)(F)C(F)(F)C(F)(F)C(F)(F)C(F)(F)C(F)(F)C(F)(F)C(F)(F)C(F)(F)C(F)(F)F,inactive,inactive,inactive,–,inactive,inactive,inactive,–,inactive,inactive,–,inactive,–,–,–,–
COC(OC(C)=O)c1ccccc1 (centres undefined),inactive,inactive,inactive,–,inactive,inactive,inactive,inactive,–,inactive,–,inactive,–,–,–,–
O=C(O)C(F)(F)C(F)(F)C(F)(F)C(F)(F)C(F)(F)C(F)(F)C(F)(F)C(F)(F)Cl,–,inactive,–,49.3 µM (active) and 67.4 µM (active),–,–,–,inactive,–,–,27.2 µM (active) and 31.4 µM (active),–,50 µM (active),50 µM (active),74.7 µM (active) and 82.8 µM (active),58.7 µM (active) and 50 µM (active)
C=C(C)C(=O)OCC(F)(F)C(F)(F)C(F)(F)C(F)(F)C(F)(F)C(F)(F)C(F)(F)F,inactive,inactive,inactive,–,inactive,–,inactive,inactive,inactive,inactive,10.5 µM (active),inactive,–,–,–,–
C=CC/C=C/C/C=C/C/C=C/C,inactive,inactive,inactive,–,inactive,inactive,inactive,–,–,inactive,–,inactive,–,–,–,–
CC(CCl)OP(=O)(OC(C)CCl)OC(C)CCl (centres undefined),inactive,inactive,inactive,–,inactive,inactive,inactive,inactive,–,inactive,–,inactive,–,–,–,–
CCN(CC)c1ccc2c(C)cc(=O)oc2c1,inactive,inactive,inactive,9.28 µM (active),–,–,inactive,inactive,–,inactive,25.4 µM (active),–,–,–,–,–
[Co],inactive,inactive,inactive,–,inactive,–,inactive,inactive,inactive,inactive,32.5 µM (active),inactive,–,–,–,–
CCCCCCC(C)OC(=O)CCCCC(=O)OC(C)CCCCCC (centres undefined),inactive,inactive,inactive,–,inactive,inactive,inactive,–,–,inactive,–,inactive,–,–,–,–
CCN(Cc1cccc(S(=O)(=O)O)c1)c1ccc(C(=C2C=CC(=[N+](CC)Cc3cccc(S(=O)(=O)O)c3)C=C2)c2ccc(O)cc2S(=O)(=O)[O-])cc1,inactive,inactive,inactive,–,inactive,inactive,inactive,inactive,–,inactive,–,inactive,–,–,–,–
CC(C)c1ccccc1N,inactive,inactive,inactive,35.5 µM (active),–,inactive,inactive,inactive,inactive,inactive,–,inactive,–,–,–,–
O=C(CC(=O)C(F)(F)C(F)(F)F)C(F)(F)F,inactive,inactive,inactive,–,inactive,–,inactive,inactive,inactive,–,–,inactive,150 µM (active),–,–,–
FC(F)(F)C(F)(F)C(F)(F)C(F)(F)C(F)(F)CCI,inactive,inactive,inactive,–,inactive,–,inactive,inactive,–,inactive,41 µM (active),inactive,–,–,–,–
FC(F)(F)C(F)(F)C(F)(F)C(F)(F)C(F)(F)C(F)(F)CC1CO1 (centres undefined),inactive,inactive,inactive,–,inactive,inactive,inactive,inactive,inactive,inactive,–,inactive,–,–,–,–
CCCCCC=O,inactive,inactive,inactive,–,inactive,inactive,inactive,inactive,inactive,inactive,–,inactive,–,–,–,–
O=C(O)C(F)(F)C(F)(F)OC(F)(F)F,inactive,inactive,inactive,–,inactive,inactive,inactive,–,inactive,inactive,–,inactive,–,–,–,–
c1ccc(B(c2ccccc2)c2ccccc2)cc1,inactive,inactive,inactive,20.7 µM (active),–,–,–,inactive,inactive,inactive,5.7 µM (active),inactive,–,–,–,31.7 µM (active)
CC/C=C\CCOC(=O)c1ccccc1,inactive,inactive,inactive,–,inactive,inactive,inactive,inactive,inactive,inactive,–,inactive,–,–,–,–
CCCCOc1ccc(N)cc1,inactive,inactive,inactive,–,inactive,inactive,inactive,inactive,inactive,inactive,–,inactive,–,–,–,–

Structure (SMILES),outcome [1],outcome [2],outcome [3],AC50 [4],outcome [4],outcome [5],outcome [6],outcome [7],outcome [8],outcome [9],AC50 [5],outcome [10],AC50 [1],AC50 [2],AC50 [3],AC50 [6]
OCCCC(F)(F)C(F)(F)C(F)(F)F,inactive,inactive,inactive,–,inactive,inactive,inactive,inactive,inactive,inactive,–,inactive,–,–,–,–
O=C(O)C(F)(F)C(F)(F)C(F)(F)C(F)(F)C(F)(F)C(F)(F)C(F)(F)C(F)(F)C(F)(F)C(F)F,inactive,inactive,inactive,–,inactive,–,inactive,–,inactive,inactive,24.6 µM (active),inactive,–,–,–,–
O=C(O)C(F)(F)C(F)(F)C(F)(F)F,inactive,inactive,inactive,–,inactive,–,inactive,inactive,inactive,inactive,108 µM (active),inactive,–,–,–,–
Nc1ccc(Oc2cccc(Oc3ccc(N)cc3)c2)cc1,–,inactive,inactive,–,inactive,–,–,–,–,inactive,2.58 µM (active),inactive,27.4 µM (active),–,–,42 µM (active)
OCCCC(F)(F)C(F)(F)C(F)(F)C(F)(F)C(F)(F)C(F)(F)C(F)(F)F,inactive,inactive,inactive,150 µM (active),inactive,–,–,–,–,–,13.7 µM (active) and 13.2 µM (active),inactive,33.7 µM (active),88.7 µM (active),–,72.5 µM (active) and 97.8 µM (active)
C#C[C@]1(O)CC[C@H]2[C@@H]3CCc4cc(OC)ccc4[C@H]3CC[C@@]21C,inactive,inactive,–,0.921 µM (active),–,–,inactive,–,inactive,inactive,0.00914 µM (active),inactive,–,–,139 µM (active),–
CCCCCCCCCCCCCCCC[N+](C)(C)Cc1ccccc1,inactive,inactive,inactive,–,inactive,inactive,inactive,–,–,inactive,–,inactive,–,–,–,–
CC(=O)Nc1ccc(N=Nc2cc(C)ccc2O)cc1,inactive,inactive,–,13.6 µM (active),–,inactive,inactive,–,–,inactive,–,inactive,–,–,11.6 µM (active),–
FC(F)(F)C(F)(F)C(F)(F)C(F)(F)C(F)(F)C(F)(F)CCS,inactive,inactive,inactive,–,inactive,inactive,inactive,–,inactive,inactive,–,inactive,–,–,–,–
Cc1cccc(N(C)C)c1,inactive,inactive,inactive,–,inactive,inactive,inactive,–,inactive,inactive,–,inactive,–,–,–,–
O=S(=O)(O)C(F)(F)C(F)(F)C(F)(F)C(F)(F)C(F)(F)C(F)(F)C(F)(F)F,inactive,inactive,–,–,inactive,–,inactive,inactive,inactive,inactive,43.3 µM (active) and 58.7 µM (active),inactive,78.9 µM (active),–,148 µM (active) and 81.5 µM (active),–
Oc1ccc(Nc2ccccc2)cc1,inactive,inactive,inactive,56.3 µM (active),–,–,inactive,–,inactive,inactive,5.96 µM (active),inactive,–,–,–,–
COC(=O)C1CCC(C(=O)OC)CC1 (centres undefined),inactive,inactive,inactive,–,inactive,–,inactive,inactive,–,–,–,inactive,55.4 µM (active),–,–,–
CCCCNc1ccccc1,inactive,inactive,inactive,–,inactive,inactive,inactive,inactive,inactive,inactive,–,–,–,–,–,–
FC(F)(F)C(F)(F)C(F)(F)C(F)(F)C(F)(F)C(F)(F)C(F)(F)I,inactive,inactive,inactive,–,inactive,–,inactive,inactive,–,inactive,–,inactive,–,–,–,–
O=S(=O)(OCCOC(F)(F)F)C(F)(F)F,inactive,inactive,inactive,–,inactive,–,inactive,inactive,inactive,inactive,–,inactive,–,–,–,–
CCCCCCOC(=O)c1ccccc1,inactive,inactive,inactive,–,inactive,inactive,inactive,inactive,–,inactive,–,–,–,–,–,–
CC(C)OC(=O)c1ccccc1C(=O)OC(C)C,inactive,inactive,inactive,14.2 µM (active),–,–,inactive,–,inactive,inactive,11.2 µM (active),–,–,–,–,–
O=C(O)C(F)(F)C(F)(F)C(F)F,inactive,inactive,inactive,–,inactive,inactive,inactive,inactive,inactive,inactive,–,–,–,–,–,–
O=C(O)C(F)(F)C(F)(F)C(F)(F)C(F)(F)C(F)(F)C(F)(F)C(F)(F)C(F)(F)C(F)(F)C(F)(F)C(F)(F)C(F)(F)F,–,inactive,–,–,inactive,inactive,inactive,inactive,inactive,inactive,–,–,100 µM (active),–,65.5 µM (active),–
C(=C(c1ccccc1)c1ccccc1)c1ccccc1,inactive,inactive,–,–,inactive,–,inactive,inactive,inactive,inactive,0.0329 µM (active),–,–,–,100 µM (active),–
